DAX1 inh-1: inhibitors of DAX1 repression of SF-1 activated StAR promoter. inhibition, % at 6.8 µM. HEK293T StAR-luciferase reporter, SF-1/DAX-1 repression relief. AID 652010. 370,000 tested, 1.1% active;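 active = inhibition above the mean over all tested compounds plus 3 SD, cut at about 3.6% in these data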;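 also: 0% = DAX-1 cells with DMSO and 100% = cells lacking DAX-1 with DMSO; higher inhibition means more luminescence from relief of DAX-1 repression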
ssDAF-12 act: activators of S. stercoralis DAF-12 nuclear receptor; 370,000 tested, 1% active; activation, % at 6.8 µM; HEK293 ssDAF-12/GRIP1 lit1-tk-luc reporter, luminescence; % of 3 µM dafachronic acid response;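 active = activation above the mean over all tested compounds plus 3 SD, cut at about 0.9% in these data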;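 also: 0% = DMSO-only wells and 100% = 3 µM delta7-dafachronic acid wells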
DAX1 inh-2: inhibitors of human orphan nuclear receptor DAX1 (NR0B1); 340,000 tested, 0.99% active; HEK293 Gal4-DAX1 luciferase reporter, luminescence; AID 504766; P51843; inhibition, % at 6.75 µM;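 active = inhibition above the mean over all tested compounds plus 3 SD, cut at about 4.2% in these data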;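 also: 0% = DAX1-transfected cells with DMSO and 100% = empty-vector control cells with DMSO; inhibition shows as a rise in luminescence from relieved DAX1 repression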
Target sequence (P51843 207-470 limits assumed): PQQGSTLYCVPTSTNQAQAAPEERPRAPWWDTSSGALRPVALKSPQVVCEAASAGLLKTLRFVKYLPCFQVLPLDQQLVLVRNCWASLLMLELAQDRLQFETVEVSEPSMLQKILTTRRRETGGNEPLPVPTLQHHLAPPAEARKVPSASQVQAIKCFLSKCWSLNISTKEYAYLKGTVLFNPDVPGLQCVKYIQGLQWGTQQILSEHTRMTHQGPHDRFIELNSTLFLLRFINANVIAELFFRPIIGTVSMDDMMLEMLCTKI
hcDAF-12 act: activators of H. contortus DAF-12 nuclear receptor. 370,000 tested, 1.4% active. AID 652067. activation, % at 6.8 µM. HEK293 hcDAF-12 lit1-tk-luc reporter, luminescence; 0% DMSO, 100% Δ7-dafachronic acid;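 active = activation above the mean of all tested compounds plus 3 SD, cut at about 5.5% in these data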;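 also: 100% = response to 3 µM Δ7-dafachronic acid high control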
hgDAF12 agonist: hgDAF-12 agonism, primary luciferase screen | HEK293 GAL4-hgDAF12 UAS-luciferase reporter, agonist luminescence; normalized to butyrate control | activation, % at 6.8 µM | 370,000 tested, 1.8% active | AID 687014;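 active = activation above a cutoff set at the mean of all screened compounds plus 3 SD, cut at about 10% in these data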;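 also: 0% = DMSO wells and 100% = sodium butyrate wells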
* hit, by the source's call; . = not tested or not shown. Shown are actives, neighbours in structure and some others; about 4.1% of the full set was active somewhere.

SMILES	DAX1 inh-1	ssDAF-12 act	DAX1 inh-2	hcDAF-12 act	hgDAF12 agonist
C/C(=N\Nc1ccc(Cl)cc1)c1ccncc1	-0.1	-0.7	0.7	1.6	1.8
Cc1ccc(C(=O)NCC(=O)OC(C)C(=O)Nc2ccccc2[N+](=O)[O-])s1 (centres undefined)	3.6*	-1.2	0.8	-0.2	2.8
CN1C2=N[C@H](c3ccccc3Br)CC(=O)N2/C(=C\c2ccccc2)[C@@H]1c1ccccc1	.	-1.4	.	1.7	-1.7
CN1C(=O)C[C@@](C#N)(C(=O)Nc2nc3ccc(F)cc3s2)[C@H]1c1ccccc1	-0.7	-1.3	.	-1.7	-3.7
O=[N+]([O-])c1ccc(CSc2nc3ccccc3o2)cc1	3.6*	0.5	1.3	3.6	11.8*
COc1cccc(-c2nnc(SCC(=O)Nc3ccc(Oc4ccccc4)cc3)n2Cc2ccco2)c1	-0.4	-1.5	.	-4.0	-0.8
COc1ccc(-c2cc(-c3nnc(SCc4cccc5ccccc45)n3N)[nH]n2)cc1	-1.2	-1.7	.	-5.5	-0.1
COc1ccc2c(c1)Sc1ccc(Cl)cc1N2	.	-1.0	.	0.3	1.7
CCOc1ccc(C(=O)Nc2cccc(C)n2)cc1	4.0*	1.1*	-2.2	4.7	7.5
NC(=O)CSc1nc(C2CC2)nc2sc3c(c12)CCCC3	0.8	-1.1	5.6*	1.9	11.7*
C=CCN1C(=O)[C@H](CC(=O)N2CCCC2)[C@@]2(C(=O)OCC)CCCC=C12	-1.1	-0.8	.	-1.0	3.4
CC1(C)CCc2c([nH]c3ccccc3c2=O)O1	0.1	-0.7	5.5*	-2.1	-4.8
COC(=O)[C@]12C=CCN1[C@@H](c1ccc(Cl)cc1)c1c(c3ccccc3n1S(=O)(=O)c1ccc(C)cc1)C2	-0.2	-0.2	.	0.5	5.0
Clc1ccc(CSc2nnc(-c3cccs3)o2)cc1Cl	-1.2	-1.9	.	0.0	-0.2
CCN(Cc1ccccc1)C(=O)Nc1c(Cl)cccc1Cl	0.2	-0.6	.	-0.2	0.0
CCOc1cc(/C=N/NC(=O)c2cccs2)cc([N+](=O)[O-])c1O	2.4	0.4	1.1	1.7	12.3*
Cc1cccn2c(=O)c(C(=O)NC3CCCCC3C)c(O)nc12 (centres undefined)	4.0*	-1.0	1.5	-1.3	3.0
O=C(/C=C/c1ccccc1)Nc1ccc(N2CCCCC2)cc1	1.7	-0.1	0.3	0.7	12.6*
O=C(O)C1CCC(Cn2c(SCc3cc(=O)n4ccccc4n3)nc3ccsc3c2=O)CC1 (centres undefined)	0.4	-2.1	5.0*	-1.7	0.3
Cc1c(NC(=O)COC(=O)c2ccc[nH]c2=O)c(=O)n(-c2ccccc2)n1C	-0.2	-1.4	5.3*	-1.8	0.1
CN1C(=O)c2cc(NS(C)(=O)=O)ccc2OC[C@H]2O[C@@H](CC(=O)NCc3ccc(-c4ccccc4)cc3)CC[C@@H]21	0.0	-0.5	.	0.9	-0.2
COc1cccc(CNC(=O)C2CCN(c3nc(OC)nc(OC)n3)CC2)c1	-0.7	-0.9	.	-2.6	0.7
COc1ccc(C2CCC3(CCC(=O)N3CCOC(=O)NCc3ccc(Cl)cc3)CC2)cc1 (centres undefined)	-3.0	-2.1	.	-3.7	-4.2
O=C(CSc1nc2ccccc2o1)NCc1n[nH]c(=O)c2ccccc12	0.5	0.1	1.6	6.2*	6.0
CCc1nonc1NC(=O)c1oc2ccc(F)cc2c1C	0.9	-0.9	0.3	1.4	5.1
SMILES	DAX1 inh-1	ssDAF-12 act	DAX1 inh-2	hcDAF-12 act	hgDAF12 agonist
Cc1ccc(NC(=O)CSc2nccn2C)cc1F	4.4*	-0.5	1.1	1.7	2.8
CN(CCc1ccccn1)C(=O)c1ccc2c(c1)ncn2C1CCCCC1	-0.4	-1.4	.	1.2	3.1
CCOc1ccc(C(C)NC(=O)Cc2ccccc2F)cc1OCC (centres undefined)	0.6	-1.1	0.2	0.0	-0.4
O=C(O)CC/C(=N\NC(=O)c1ccccc1)c1cccs1	1.4	-0.8	1.6	-0.3	10.7*
NC(=O)c1ccccc1NC(=O)c1ccc2c(c1)OCO2	1.3	0.4	2.1	2.0	11.3*
CS(=O)(=O)Nc1ccc(C(=O)Nc2ccc3ccccc3c2)cc1	1.8	1.3*	1.9	3.9	11.3*
C#CCN1C[C@@]2(O)CC[C@@H](O)[C@@H](OC)[C@@H]2[C@@]1(C)[C@H](O)CC=C(C)C	-0.6	-1.5	.	-1.4	-2.0
CCc1ccccc1NC(=O)C1CCC(=O)N(c2ccc(OC)cc2)C1c1ccc(OC)cc1 (centres undefined)	1.6	-0.6	.	0.5	0.4
S=C(Nc1cccc(Cl)c1)OC1CCC12CCC(c1ccccc1)CC2 (centres undefined)	-0.9	-1.6	.	2.6	-1.9
CN1C(=O)[C@@]2(C3=C(CCCC3=O)OC3=C2C(=O)OC2(CCCCC2)C3)c2ccccc21	0.8	-0.9	.	-0.6	-0.8
CCOC(=O)C1CCN(C(=O)c2cc3cc(Cl)ccc3[nH]2)CC1	0.0	-0.7	0.6	6.5*	3.9
CCNC(=O)N(C)[C@H]1C[C@H]2c3[nH]c4c(-c5cccc(C)c5)cccc4c3CCN2C(=O)[C@H]1[C@H](C)O	-0.8	-1.3	.	-2.2	-0.6
CS(=O)(=O)c1ccc(OC[C@@H](O)CN2CCC(C(O)(c3ccccc3)c3ccccc3)CC2)cc1	-0.5	-0.4	.	0.9	0.4
Cc1ccc(SCC(=O)NC2CCS(=O)(=O)C2)cc1C (centres undefined)	1.2	0.2	0.5	0.4	0.8
Cc1cc(C)nc(NS(=O)(=O)c2ccc(NC(=O)CSc3ncn[nH]3)cc2)n1	0.2	-1.2	5.8*	-0.9	-1.9
Cc1ccc2c(=O)n3c(nc2c1)C(Cc1ccccc1)NC(=O)c1cc2ccccc2cc1-3 (centres undefined)	2.3	1.2*	-0.3	1.4	-1.1
O=C(c1ccccc1)c1ccc(N2CCCC2)cc1	1.8	-0.2	0.6	2.0	11.8*
O=C(O)c1cc(S(=O)(=O)NC(Cc2c[nH]c3ccccc23)C(=O)O)ccc1Cl (centres undefined)	-0.3	0.9*	0.9	5.9*	2.2
COc1ccc(CC(=O)OCC(=O)Nc2ccc(C(=O)Nc3ccc(OC)cc3)cc2)cc1	0.2	-1.5	4.2*	-1.9	-1.0
Cn1c2ccccc2c2nnc(SCCN3CCOCC3)nc21	0.3	0.2	0.1	6.3*	3.2
C[C@@H]1COc2cccc(N3CCSCC3)c2S(=O)(=O)N1C	-0.7	-0.5	.	0.6	-0.3
CCOc1ccc(-n2c(SCC(=O)Nc3ccc(S(=O)(=O)Nc4nccs4)cc3)nnc2-c2ccccc2)cc1	-1.2	-0.6	.	0.1	2.3
CCCCn1c(N)c(N(CC)C(=O)C2=COCCO2)c(=O)[nH]c1=O	3.9*	-0.2	1.0	-0.3	2.0
CC1CCCN(C(=O)Nc2ccc([N+](=O)[O-])cc2)C1 (centres undefined)	1.7	-1.7	.	2.2	4.8
CCCN(CCC)S(=O)(=O)c1ccc(C(=O)NCc2n[nH]c(=S)n2-c2ccc(Cl)c(Cl)c2)cc1	0.5	-0.2	5.2*	0.6	-0.8
CN1C(=O)C(O)(CC(=O)c2ccccc2O)c2cc(Br)ccc21 (centres undefined)	-0.9	-0.2	4.4*	3.1	-1.1
CC(C)(C)c1ccc(C#C[C@@H]2C=C[C@@H](O)[C@@H](COC(=O)NCc3ccccc3)O2)cc1	-1.4	-0.5	.	1.3	1.1
Cc1ccc(C)c(C2=CSC3=NCCN23)c1	-0.7	-0.4	0.4	6.2*	0.9
Cc1cc(NC(=O)CSc2nc(N)c(NC(=O)c3ccccc3F)c(=O)[nH]2)no1	-1.6	0.9*	0.4	1.4	-1.4
